Results from PubChem BioAssay (NCI).
The panel holds about 79,000 compounds, 15% with a hit somewhere; the sample as a whole holds those more often. The source made the active and inactive calls. No stated cut-off is given here; in the data, active means growth inhibition above about 70%; inactive means the rest.

What was measured:
[1] = NCI Yeast Anticancer Drug Screen. Data for the wt1 strain (AID 149);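 further: 0% = growth of vehicle-treated wt1 cultures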; settings: S. cerevisiae wt1 strain (SPY 50644) growth inhibition, stronger effect = higher value
In short: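 Yeast wt1 strain exposed to compounds; growth inhibition measured relative to vehicle-treated controls.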

[2] = NCI Yeast Anticancer Drug Screen. Data for the rad50EPP+ strain (AID 151);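 further: 0% = growth of vehicle-treated control cultures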; settings: S. cerevisiae rad50 mutant strain, stronger effect = higher value
In short: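 One strain with a rad50 alteration (rad50EPP+) was compound-treated, its growth then compared to that of vehicle controls.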

[3] = NCI Yeast Anticancer Drug Screen. Data for the mgt1 strain (AID 153); settings: S. cerevisiae mgt1 mutant growth inhibition, stronger effect = higher value
In short: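 After exposure of the mgt1 yeast mutant to compound, growth was measured and reported as inhibition compared with vehicle controls.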

[4] = NCI Yeast Anticancer Drug Screen. Data for the rad50 strain (AID 155);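 further: 0% = growth of vehicle-only cultures of the same strain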; settings: S. cerevisiae rad50 strain growth inhibition, stronger effect = higher value
In short: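 Yeast carrying a defined DNA repair defect were exposed to test compounds, and growth was compared with vehicle-treated controls to give percent inhibition.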

[5] = NCI Yeast Anticancer Drug Screen. Data for the mec2-1 strain (AID 157); settings: S. cerevisiae mec2-1 strain, stronger effect = higher value
In short: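 Test agents were screened against the mec2-1 yeast strain, with defined DNA repair or cell cycle alteration. Growth was scored as inhibition against vehicle-only controls.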

[6] = NCI Yeast Anticancer Drug Screen. Data for the rad14 strain (AID 159);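 further: 0% = growth of vehicle-treated control cultures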; settings: S. cerevisiae rad14 strain growth inhibition, stronger effect = higher value
In short: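 Yeast cells carrying a defined DNA-repair defect were exposed to compounds, and growth inhibition was calculated relative to vehicle-treated control cultures.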

[7] = NCI Yeast Anticancer Drug Screen. Data for the sgs1 mgt1 strain (AID 161);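 further: 0% = growth of cultures given vehicle only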; settings: S. cerevisiae sgs1 mgt1 strain, stronger effect = higher value
In short: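 Test agents were incubated with a DNA-repair-mutant yeast strain. Growth was then read and compared against vehicle-treated controls.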

[8] = NCI Yeast Anticancer Drug Screen. Data for the CLN2oe strain (AID 163);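 further: 0% = growth of vehicle-only control cultures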; settings: S. cerevisiae CLN2oe strain, stronger effect = higher value
In short: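 Here, growth inhibition in a cell-cycle-altered yeast strain after compound exposure was quantified against vehicle control growth.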

[9] = NCI Yeast Anticancer Drug Screen. Data for the cln2 rad14 strain (AID 165);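 further: 0% = growth equal to vehicle treated cultures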; settings: S. cerevisiae cln2 rad14 strain, stronger effect = higher value
In short: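 Growth of compound-exposed yeast (cln2 rad14 genotype) measured and expressed as inhibition relative to vehicle.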

[10] = NCI Yeast Anticancer Drug Screen. Data for the bub3 strain (AID 167); settings: S. cerevisiae bub3 mutant strain, stronger effect = higher value
In short: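 Compounds were applied to a genetically altered yeast strain carrying a cell-cycle control defect. Growth inhibition was scored against vehicle-treated controls.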

[11] = NCI Yeast Anticancer Drug Screen. Data for the wt2 strain (AID 169);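 further: 0% = growth of vehicle-treated yeast cultures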; settings: S. cerevisiae wt2 strain growth inhibition, stronger effect = higher value
In short: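 Genetically defined yeast strains from a DNA-repair/cell-cycle panel were used. Compound-exposed yeast growth was measured, and the inhibition was calculated relative to vehicle treatment.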

[12] = NCI Yeast Anticancer Drug Screen. Data for the mlh1 strain (AID 171);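 further: 0% = growth of vehicle-treated control cultures of the same strain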; settings: S. cerevisiae mlh1 strain growth inhibition, stronger effect = higher value
In short: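 Here the genetically defined yeast mutant is grown with each compound, and the extent to which its growth falls below that of vehicle-exposed cells is reported.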

[13] = NCI Yeast Anticancer Drug Screen. Data for the sgs1 strain (AID 173);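 further: 0% = growth of vehicle-only control cultures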; settings: S. cerevisiae sgs1 mutant, stronger effect = higher value
In short: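 Relative growth inhibition, referenced to vehicle, was determined in a yeast strain with a defined alteration affecting DNA damage repair or cell cycle control after compound exposure.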

[14] = NCI Yeast Anticancer Drug Screen. Data for the rad18 strain (AID 177); settings: S. cerevisiae rad18 mutant growth inhibition, stronger effect = higher value
In short: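 Screen uses a yeast strain with a defined lesion in DNA damage repair; compound effect is read as loss of growth compared to untreated vehicle cultures.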

[15] = NCI Yeast Anticancer Drug Screen. Data for the rad52 strain (AID 147);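 further: 0% = growth of vehicle-treated control cultures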; settings: S. cerevisiae rad52 mutant growth inhibition, stronger effect = higher value
In short: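 Measured: yeast growth inhibition. System: strain with a defined DNA damage repair alteration. Reference: vehicle-treated control cultures.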

[16] = NCI Yeast Anticancer Drug Screen. Data for the mlh1 rad18 strain (AID 175); settings: S. cerevisiae mlh1 rad18 strain growth inhibition, stronger effect = higher value
In short: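 In this whole-cell yeast screen, a strain with altered DNA damage repair is challenged with compound, and its growth is measured against matched vehicle-treated controls.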

[17] = at 5.0 µM (retest, dose inferred, filed as 0.5)
[18] = at 50.0 µM (retest, dose inferred, filed as 5.0)

Measured: growth inhibition

CN1c2ccc(Cl)cc2C(=O)NC1c1ccc([N+](=O)[O-])s1 (stereo unspecified)
active: [1]; at 33.0 µM 92% | [1]; at 100.0 µM 96% | [3]; at 33.0 µM 97% | [3]; at 100.0 µM 96% | [4]; at 11.0 µM 72% | [4]; at 33.0 µM 97% | [4]; [18] 95% | [4]; at 50.0 µM 91.3% | [4]; at 100.0 µM 96% | [5]; at 33.0 µM 93% | [5]; [18] 95% | [5]; at 50.0 µM 93.2% | [5]; at 100.0 µM 96% | [6]; at 11.0 µM 71% | [6]; at 33.0 µM 96% | [6]; at 100.0 µM 97% | [7]; [18] 94% | [7]; at 50.0 µM 93.8% | [8]; at 33.0 µM 92% | [8]; at 100.0 µM 97% | [9]; [18] 96% | [9]; at 50.0 µM 91% | [10]; at 33.0 µM 93% | [10]; [18] 97% | [10]; at 50.0 µM 92.4% | [10]; at 100.0 µM 97% | [11]; at 33.0 µM 97% | [11]; at 100.0 µM 97% | [12]; at 33.0 µM 96% | [12]; at 100.0 µM 97% | [13]; at 33.0 µM 95% | [13]; at 100.0 µM 96% | [14]; at 11.0 µM 81% | [14]; at 33.0 µM 96% | [14]; at 100.0 µM 97%
inactive: [1]; at 1.2 µM 5% | [1]; at 3.7 µM 1% | [1]; at 11.0 µM 17% | [2]; at 1.2 µM 0% | [2]; at 3.7 µM -4% | [2]; at 11.0 µM 18% | [2]; at 33.0 µM 61% | [2]; at 100.0 µM 67% | [3]; at 1.2 µM -5% | [3]; at 3.7 µM 8% | [3]; at 11.0 µM 23% | [4]; at 1.2 µM 20% | [4]; at 3.7 µM 39% | [4]; [17] 9% | [5]; at 1.2 µM -7% | [5]; at 3.7 µM -52% | [5]; [17] 19% | [5]; at 11.0 µM 14% | [6]; at 1.2 µM -8% | [6]; at 3.7 µM -3% | [7]; [17] -10% | [8]; at 1.2 µM 4% | [8]; at 3.7 µM -2% | [8]; at 11.0 µM -3% | [9]; [17] 37% | [10]; at 1.2 µM 0% | [10]; at 3.7 µM 2% | [10]; [17] -1% | [10]; at 11.0 µM 11% | [11]; at 1.2 µM 7% | [11]; at 3.7 µM 4% | [11]; at 11.0 µM 42% | [12]; at 1.2 µM 13% | [12]; at 3.7 µM 14% | [12]; at 11.0 µM 51% | [13]; at 1.2 µM -4% | [13]; at 3.7 µM 13% | [13]; at 11.0 µM 58% | [14]; at 1.2 µM 3% | [14]; at 3.7 µM 25%

NC(=S)N/N=C\c1nccc2ccccc12
active: [15]; at 33.0 µM 95% | [15]; at 100.0 µM 99% | [2]; at 100.0 µM 97% | [3]; at 33.0 µM 97% | [3]; at 100.0 µM 99% | [4]; at 33.0 µM 97% | [4]; [18] 96% | [4]; at 50.0 µM 99% | [4]; at 100.0 µM 97% | [5]; at 11.0 µM 97% | [5]; at 33.0 µM 99% | [5]; [18] 98% | [5]; at 50.0 µM 99.5% | [5]; at 100.0 µM 99% | [7]; [18] 98% | [7]; at 50.0 µM 99% | [8]; at 33.0 µM 96% | [8]; at 100.0 µM 99% | [9]; [18] 97% | [9]; at 50.0 µM 97.5% | [10]; at 33.0 µM 96% | [10]; [18] 97% | [10]; at 50.0 µM 99.2% | [10]; at 100.0 µM 97% | [11]; at 33.0 µM 97% | [11]; at 100.0 µM 99% | [13]; at 33.0 µM 99% | [13]; at 100.0 µM 99% | [16]; [18] 96% | [16]; at 50.0 µM 98.4% | [14]; at 33.0 µM 97% | [14]; at 100.0 µM 99%
inactive: [15]; at 1.2 µM -10% | [15]; at 3.7 µM -3% | [15]; at 11.0 µM 40% | [2]; at 1.2 µM 1% | [2]; at 3.7 µM -1% | [2]; at 11.0 µM -16% | [2]; at 33.0 µM 27% | [3]; at 1.2 µM -2% | [3]; at 3.7 µM -6% | [3]; at 11.0 µM 21% | [4]; at 1.2 µM -5% | [4]; at 3.7 µM -3% | [4]; [17] -151% | [4]; at 11.0 µM 46% | [5]; at 1.2 µM 4% | [5]; at 3.7 µM 46% | [5]; [17] 50% | [7]; [17] -64% | [8]; at 1.2 µM 0% | [8]; at 3.7 µM -11% | [8]; at 11.0 µM 35% | [9]; [17] -99% | [10]; at 1.2 µM -9% | [10]; at 3.7 µM -15% | [10]; [17] -107% | [10]; at 11.0 µM 26% | [11]; at 1.2 µM -5% | [11]; at 3.7 µM -4% | [11]; at 11.0 µM 14% | [13]; at 1.2 µM -3% | [13]; at 3.7 µM 6% | [13]; at 11.0 µM 50% | [16]; [17] -135% | [14]; at 1.2 µM -1% | [14]; at 3.7 µM 3% | [14]; at 11.0 µM 39%

CC1=C(SCCO)C(=O)c2ccccc2C1=O
inactive: [1]; at 1.2 µM -4% | [1]; at 3.7 µM -4% | [1]; at 11.0 µM -2% | [1]; at 33.0 µM 4% | [1]; at 100.0 µM 4% | [2]; at 1.2 µM -7% | [2]; at 3.7 µM 5% | [2]; at 11.0 µM 35% | [3]; at 1.2 µM -3% | [3]; at 3.7 µM -3% | [3]; at 11.0 µM 23% | [3]; at 33.0 µM -10% | [3]; at 100.0 µM 6% | [4]; at 1.2 µM -3% | [4]; at 3.7 µM 0% | [4]; [17] 1% | [4]; at 11.0 µM -8% | [4]; at 33.0 µM 37% | [4]; at 100.0 µM 42% | [5]; at 1.2 µM -1% | [5]; at 3.7 µM -1% | [5]; [17] -22% | [5]; at 11.0 µM 0% | [5]; at 33.0 µM 13% | [5]; at 100.0 µM 11% | [6]; at 1.2 µM 2% | [6]; at 3.7 µM 3% | [6]; at 11.0 µM 8% | [6]; at 33.0 µM 17% | [6]; at 100.0 µM 20% | [7]; [17] -37% | [8]; at 1.2 µM 0% | [8]; at 3.7 µM -5% | [8]; at 11.0 µM -2% | [8]; at 33.0 µM 12% | [8]; at 100.0 µM 14% | [9]; [17] -16% | [9]; [18] 27% | [9]; at 50.0 µM 67.2% | [10]; at 1.2 µM -4% | [10]; at 3.7 µM -1% | [10]; [17] -19% | [10]; at 11.0 µM 5% | [10]; at 33.0 µM 29% | [10]; at 100.0 µM 29% | [11]; at 1.2 µM -2% | [11]; at 3.7 µM 0% | [11]; at 11.0 µM 3% | [11]; at 33.0 µM 18% | [11]; at 100.0 µM 17% | [12]; at 1.2 µM 0% | [12]; at 3.7 µM -2% | [12]; at 11.0 µM 7% | [12]; at 33.0 µM 8% | [12]; at 100.0 µM 5% | [13]; at 1.2 µM -2% | [13]; at 3.7 µM -2% | [13]; at 11.0 µM 7% | [13]; at 33.0 µM 40% | [13]; at 100.0 µM 35% | [16]; [17] -29% | [16]; [18] 62% | [14]; at 1.2 µM -12% | [14]; at 3.7 µM -10% | [14]; at 11.0 µM -3% | [14]; at 33.0 µM 33% | [14]; at 100.0 µM 51%
active: [2]; at 33.0 µM 75% | [2]; at 100.0 µM 71% | [4]; [18] 99% | [4]; at 50.0 µM 84.2% | [5]; [18] 80% | [5]; at 50.0 µM 73.3% | [7]; [18] 72% | [7]; at 50.0 µM 81.5% | [10]; [18] 77% | [10]; at 50.0 µM 81.2% | [16]; at 50.0 µM 81.1%
